Experimental data published in PubChem BioAssay AID1159580 (chemical genetic matrix, 2015).
Several values for one entry are separate records, joined by “and”; a condition that tells them apart may be missing. Equal entries are not always repeated. The whole screen tested about 5,500 compounds, of which about 2,000 (36%) were called active. Roughly 18% stayed inconclusive and do not appear here. Rule as the data show it: active = normalized growth mostly below about 0.91 (no sharp cut-off); inconclusive = no clear call, values can overlap the other calls; inactive = mostly above about 0.92. The list shows a part of the results.

Assay: chemical genetic growth profiling, strain panel (AID 1159580);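 also: tested at 20 µM; growth read once vehicle control cultures reached saturation at 30 °C; 1 = growth at the plate median or of vehicle wells; lower values mean less growth of the strain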
Settings: S. cerevisiae deletion strains, growth OD

Measured: normalized growth

NNc1nncc2ccccc12
inactive: locus YAL013W, strain DEP1, active compounds read low 1.01 | locus YAL021C, strain ccr4, active compounds read low 0.991 | locus YAL026C, strain drs2, active compounds read low 0.973 | locus YAL030W, strain snc1, active compounds read low 1 | locus YAL040C, strain CLN3, active compounds read low 0.995 | locus YBL061C, strain skt5, active compounds read low 0.993 | locus YBR009C, strain hhf1, active compounds read low 0.983 | locus YBR021W, strain FUR4, active compounds read low 0.973 | locus YBR023C, strain chs3, active compounds read low 0.986 | locus YBR171W, strain sec66, active compounds read low 0.997 | locus YBR229C, strain ROT2, active compounds read low 1.01 | locus YBR231C, strain swc5, active compounds read low 0.981 | locus YBR279W, strain paf1, active compounds read low 0.996 | locus YCL011C, strain gbp2, active compounds read low 0.973 | locus YCL016C, strain dcc1, active compounds read low 0.969 | locus YCL029C, strain bik1, active compounds read low 1 | locus YCL061C, strain MRC1 (second series), active compounds read low 1 | locus YCL061C, strain MRC1, active compounds read low 0.988 | locus YCL069W, strain vba3, active compounds read low 1 | locus YCR088W, strain abp1, active compounds read low 0.999 | locus YDL005C, strain med2, active compounds read low 0.992 | locus YDL035C, strain GPR1, active compounds read low 1.02 | locus YDL040C, strain nat1, active compounds read low 1.01 | locus YDL074C, strain BRE1, active compounds read low 0.997 | locus YDL101C, strain DUN1, active compounds read low 1 | locus YDL134C, strain PPH21, active compounds read low 1.01 | locus YDL185W, strain tfp1, active compounds read low 0.999 | locus YDL192W, strain arf1, active compounds read low 0.999 | locus YDR001C, strain nth1, active compounds read low 0.997 | locus YDR069C, strain doa4, active compounds read low 1.02 | locus YDR101C, strain arx1, active compounds read low 1.01 | locus YDR137W, strain rgp1, active compounds read low 1.02 | locus YDR150W, strain NUM1, active compounds read low 1 | locus YDR159W, strain sac3, active compounds read low 1.03 | locus YDR162C, strain NBP2, active compounds read low 1.01 | locus YDR195W, strain ref2 1.06 | locus YDR297W, strain sur2, active compounds read low 1.02 | locus YDR318W, strain mcm21, active compounds read low 0.984 | locus YDR334W, strain swr1, active compounds read low 0.986 | locus YDR335W, strain msn5, active compounds read low 1.02 | locus YDR363W, strain ESC2, active compounds read low 0.997 | locus YDR388W, active compounds read low 0.993 | locus YDR392W, strain spt3, active compounds read low 0.878 | locus YDR502C, strain sam2, active compounds read low 0.986 | locus YEL003W, strain gim4, active compounds read low 0.989 | locus YEL037C, strain rad23, active compounds read low 1 | locus YEL061C, strain CIN8 (second series), active compounds read low 1 | locus YEL061C, strain CIN8, active compounds read low 1 | locus YER002W, strain NOP16, active compounds read low 0.995 | locus YER015W, strain faa2, active compounds read low 0.978 | locus YER016W, strain bim1, active compounds read low 1 | locus YER110C, active compounds read low 0.993 | locus YER111C, strain swi4, active compounds read low 0.986 | locus YER155C, strain BEM2 (second series), active compounds read low 0.947 | locus YER155C, strain BEM2, active compounds read low 1.02 | locus YER167W, strain BCK2, active compounds read low 1.01 | locus YFR010W, strain ubp6, active compounds read low 0.985 | locus YGL078C, strain dbp3, active compounds read low 0.999 | locus YGL086W, strain mad1, active compounds read low 0.996 | locus YGL167C, strain pmr1, active compounds read low 0.995 | locus YGL173C, strain kem1, active compounds read low 0.99 | locus YGL227W, strain vid30, active compounds read low 0.999 | locus YGL240W, strain doc1, active compounds read low 1 | locus YGL248W, strain PDE1, active compounds read low 0.99 | locus YGL253W, strain hxk2, active compounds read low 1.01 | locus YGR135W, strain pre9, active compounds read low 0.96 | locus YGR252W, strain gcn5, active compounds read low 0.941 | locus YHR013C, strain ard1, active compounds read low 0.986 | locus YHR027C, strain rpn1, active compounds read low 1 | locus YHR030C, strain SLT2, active compounds read low 1 and 1.02 | locus YHR079C, strain IRE1 (second series), active compounds read low 0.993 | locus YHR079C, strain IRE1, active compounds read low 1.01 | locus YHR094C, strain hxt1, active compounds read low 0.997 | locus YHR129C, strain ARP1, active compounds read low 0.997 | locus YHR142W, strain chs7, active compounds read low 0.997 | locus YHR200W, strain rpn10, active compounds read low 0.997 | locus YIL066C, strain RNR3, active compounds read low 1 | locus YIL073C, strain SPO22, active compounds read low 0.992 | locus YIL125W, strain kgd1, active compounds read low 1.01 | locus YIR030C, strain dcg1, active compounds read low 0.996 | locus YJL092W, strain hpr5, active compounds read low 0.988 | locus YJL095W, strain BCK1 (second series), active compounds read low 0.999 | locus YJL095W, strain BCK1, active compounds read low 0.971 and 0.995 | locus YJL115W, strain asf1, active compounds read low 0.996 | locus YJL129C, strain trk1, active compounds read low 0.994 | locus YJL134W, strain LCB3, active compounds read low 1 | locus YJL154C, strain vps35, active compounds read low 0.998 | locus YJL164C, strain tpk1, active compounds read low 0.993 | locus YJL166W, strain qcr8, active compounds read low 1 | locus YJL168C, strain set2, active compounds read low 0.989 | locus YJL187C, strain SWE1 (second series), active compounds read low 1 | locus YJL187C, strain SWE1, active compounds read low 1.01 | locus YJR043C, strain POL32, active compounds read low 1
